An excerpt weighted towards active compounds, which were near 3.1% of everything screened.
VDR inh = blocks the human vitamin D receptor; P11473; VDR-SRC2-3 peptide fluorescence polarization, 2 h; Potency, µM, for inactives: max response, negative = inhibition, usual class: inhibitors; hit rate 0.93% among 400,000; note: potency is the fitted concentration of half-maximal effect; % is set by controls: 0 for no effect and ±100 for the full control effect
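Measured by FP: displacement of SRC2-3 coactivator peptide from VDR by library compounds, following a two-hour ambient incubation.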
TSG101-PTAP inh = blocks PTAP/TSG101 interaction to inhibit HIV-1 budding. Q99816. Fluorescence polarization, FITC-PTAP peptide / Tsg101 binding. Potency, µM (series often up to 115 µM), for the others: at the highest dose activity change, negative = inhibition, most hits filed as inhibitors. AID 493005. 340,000 tested, under 10 active; active = well fitted inhibition curve with a large enough effect in the main read-out, with a control signal flat, not every such curve was filed as active; inconclusive = small, poorly fitted or top-dose-only effect, or effect the other way, or a change in a side signal; inactive = no such curve, though single readings can be large or run the other way; note: potency is the fitted concentration of half-maximal effect; % of control where 0% means no effect
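FP read-out: FITC-PTAP peptide, 50 nM final, binding Tsg101 binding domain, 10 uM final; 20 min, r.t.; 10 mM HEPES pH 7.5, 0.15 M NaCl, 0.01% Tween 20, 3 mM EDTA, 0.1 mM TCEP.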
PLK1 PBD block = PLK1 (human) polo-box domain binding inhibition. Plk1 PBD binding of FITC phosphopeptide, fluorescence polarization. Potency, µM, without a hit: max response, negative = inhibition, actives largely listed as inhibitors. hit rate 2.8% among 360,000. AID 720504; note: potency is the fitted concentration of half-maximal effect; series mostly up to about 57 µM; % is set by controls: 0 for no effect and ±100 for the full control effect; nearly all actives have a fitted effect of over 65% in size
uPA generation = inhibitors of cell surface uPA generation | AID 540303 | cell surface uPA generation assay, qHTS | Potency, µM (series often up to 38.3 µM), for the others: at the top dose activity change, negative = inhibition, most hits filed as inhibitors | hit rate 0.31% among 330,000; active = well fitted inhibition curve with a large enough effect; inconclusive = small, poorly fitted or top-dose-only effect; inactive = no such curve, though single readings can be large or run the other way; tested in mouse RAW 264.7 cells; note: potency is the fitted concentration of half-maximal effect; % is set by controls: 0 for no effect and ±100 for the full control effect; nearly all actives have a fitted effect of over 55% in size
TSHR antag = blocks TSH signaling through the human TSH receptor. P16473. TSHR-expressing cells, TSH-stimulated cAMP HTRF, 2 h; stronger effect = lower value. activity change, negative = inhibition, % at 11.5 µM. hit rate 0.2% among 330,000. AID 504810;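 active = activity change below a set negative limit, meaning inhibition stronger than a set level, cut at about -70% in these data; inconclusive = activity change between two set negative limits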; note: % is set by controls: 0 for no effect and ±100 for the full control effect
Target sequence (P16473 whole entry, looked up): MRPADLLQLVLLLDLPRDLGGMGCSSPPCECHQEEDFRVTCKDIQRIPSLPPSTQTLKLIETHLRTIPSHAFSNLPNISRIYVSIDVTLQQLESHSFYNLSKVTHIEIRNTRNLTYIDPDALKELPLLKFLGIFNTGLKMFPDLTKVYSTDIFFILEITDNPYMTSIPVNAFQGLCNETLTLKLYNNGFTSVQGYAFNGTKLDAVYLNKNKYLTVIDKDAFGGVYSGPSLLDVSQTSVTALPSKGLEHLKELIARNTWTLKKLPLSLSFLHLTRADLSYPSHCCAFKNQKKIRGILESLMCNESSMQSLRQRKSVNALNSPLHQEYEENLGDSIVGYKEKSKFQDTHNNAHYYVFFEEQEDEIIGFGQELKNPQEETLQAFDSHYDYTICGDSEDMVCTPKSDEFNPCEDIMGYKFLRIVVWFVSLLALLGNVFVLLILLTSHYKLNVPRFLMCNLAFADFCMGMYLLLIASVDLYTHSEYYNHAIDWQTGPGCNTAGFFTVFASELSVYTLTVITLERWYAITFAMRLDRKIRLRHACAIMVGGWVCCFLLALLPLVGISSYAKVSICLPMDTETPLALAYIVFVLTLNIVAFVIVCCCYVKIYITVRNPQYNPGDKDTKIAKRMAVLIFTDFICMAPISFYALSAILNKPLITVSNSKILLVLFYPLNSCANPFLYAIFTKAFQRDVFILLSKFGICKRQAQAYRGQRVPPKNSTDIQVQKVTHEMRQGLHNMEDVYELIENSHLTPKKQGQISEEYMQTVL
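Read-out is FRET at 665 nm (cryptate excitation 337 nm) from a cryptate-tagged anti-cAMP antibody, competed by cell cAMP against cAMP-d2. Compounds are tested on freshly harvested TSHR cells challenged with 4nM TSH (EC80) for 2 hours at 37 deg C.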
* = called active by the depositor; ? = inconclusive; / = no result shown. Unless noted, calls come from the whole dose curve; as a rule, active = well fitted curve in the direction sought with a large enough effect; inconclusive = small, poorly fitted or top-dose-only effect, or another doubt; inactive = no such curve, though single readings can be large; an effect the other way counts as inactive or inconclusive.

SMILES	VDR inh	TSG101-PTAP inh	PLK1 PBD block	uPA generation	TSHR antag
COc1ccc(O)c(/C=N/c2sc(C)c(C)c2C#N)c1	-14%	29%	30µM*	-2%	0
CCN(CC(=O)NC(C)C)C(=O)c1ccc(S(=O)(=O)N(C)c2ccccc2OC)cc1	?	-5%	3µM*	12%	14
CN(C)S(=O)(=O)c1ccc(C(=O)Oc2cc(=O)[nH]c3ccccc23)cc1	-13%	-2%	8.4µM*	3%	-10
NNC(=O)CSc1c(-c2ccccc2)c2cc(Cl)ccc2[nH]c1=O	-16%	-4%	-26%	0%	-3
COc1c(C=O)c(O)cc2c1C(=O)c1ccccc1C2=O	7.1µM*	/	/	/	/
CCOC(=O)[C@]12CCCC=C1N(Cc1ccco1)C(=O)[C@H](CC(=O)N1CCC(c3ccccc3)CC1)C2	/	/	2%	/	/
O=C(CCC(=O)OCc1ccc(C(=O)Oc2ccc(Cl)cc2)cc1)Nc1ccccc1	-3%	1%	-8%	-5%	-4
O=C(/C=C/c1cccc([N+](=O)[O-])c1)c1ccc([N+](=O)[O-])o1	2.8µM*	0%	5.3µM*	?	/
CCCCCOc1ccc(CSc2n[nH]c(C)n2)cc1	?	-1%	30µM*	-4%	9
COc1ccc(CNc2ncnc3c2c(-c2ccccc2)cn3-c2cccc(C)c2)cc1	2%	/	/	/	/
Cc1ccccc1/C=C/C1=NCCN1	3%	-1%	-8%	4µM*	-16
O=C(NC1CCCC1)C1c2ccccc2OCC(=O)N1Cc1cccnc1 (centres undefined)	/	/	-12%	/	/
CCn1nc(C(=O)Nc2ccc(Cl)c(S(=O)(=O)N3CCOCC3)c2)c2ccccc2c1=O	-1%	-17%	-5%	-5%	-7
CN(Cc1ccccc1)C(=O)CSc1nc2ccccc2n1Cc1ccccc1F	1%	/	/	/	/
CC(Cl)C(=O)c1ccc2c(c1)CCN2C(=O)C1CC1 (centres undefined)	29%	-6%	19µM*	-7%	-5
O=S(=O)(O)c1cccc2cccnc12	-17%	/	/	/	/
Clc1ccc(-c2noc3ncnc(N4CCCCC4)c23)cc1	-6%	/	/	/	/
Cc1oc2c(cc(NS(=O)(=O)c3ccc(F)cc3)c3ccccc32)c1C(=O)O	-15%	-8%	0%	4%	-8
O=c1c2nc(Br)n([C@@H]3O[C@@H]4CO[P@@](O)(=S)O[C@H]4[C@H]3O)c2nc2[nH]c(-c3ccccc3)cn12	-1%	/	/	/	/
CCC(=O)N1CCc2cc(Br)cc(S(=O)(=O)N3CCCC(C(=O)N(C)c4ccc(Br)cc4)C3)c21 (centres undefined)	21%	/	/	/	/
C/C=C/C(=O)N1CC2(CC(c3cccc(NC(=O)CCCCC)c3)=NO2)C[C@H]1C(N)=O (some centres undefined)	/	/	/	/	4
COc1ccc(CCNS(=O)(=O)c2cccc(C(=O)O)c2)cc1OC	-23%	0%	3.4µM*	1%	5
COC(=O)c1cc(NC(=O)c2cccs2)ccc1N1CCOCC1	?	0%	27µM*	-5%	6
CCOc1ccccc1C(C(=O)NCCOC)N(CCOC)C(=O)Cn1nnc2ccccc21 (centres undefined)	-1%	-6%	-4%	-3%	-10
COC(=O)CCC(=O)OC1(C)C(=O)C=C2C=C(C3CC3)N(CCCOC(C)C)C=C2C1=O (centres undefined)	?	-2%	30µM*	-4%	-2
SMILES	VDR inh	TSG101-PTAP inh	PLK1 PBD block	uPA generation	TSHR antag
CCOC(=O)c1c(C)n(C)c2ccc(O)c(CN3CCN(C)CC3)c12	-5%	1%	-5%	-8%	-1
Cn1c(N)c(C(=O)CCl)c(=O)n(Cc2ccccc2)c1=O	11%	0%	17µM*	-15%	0
CSC(=S)NN=C(C)c1cccc(C)n1	?	-5%	-4%	-10%	/
Cc1cccc(NC(=O)Nc2nnc([C@@H]3C[C@H](O)[C@@H](CO)O3)s2)c1	/	/	-4%	/	/
c1cn(-c2ncnc3ccc(-c4ccoc4)cc23)cn1	32µM*	/	/	/	/
O=C(NC(=S)Nc1cc(-c2nc3ccccc3[nH]2)ccc1Cl)c1ccc2c(c1)OCO2	-17%	2%	24µM*	-8%	-8
